Screening results from PubChem BioAssay.
Hits are enriched below; roughly 2.7% of the tested compounds scored in any of these assays.
GLP1R ag – GLP-1 receptor (human) agonism; P43220; Potency, µM (titrated, usually from 45.6 µM), for inactives: at the highest dose activation, most hits filed as activators; HEK293 GLP-1R CRE-luciferase, luminescence, 4-6 h; cells express a hypersensitive GLP-1R form; 380,000 tested, 0.007% active; note: % of control where 0% means no effect
Target sequence (P43220 whole entry, looked up): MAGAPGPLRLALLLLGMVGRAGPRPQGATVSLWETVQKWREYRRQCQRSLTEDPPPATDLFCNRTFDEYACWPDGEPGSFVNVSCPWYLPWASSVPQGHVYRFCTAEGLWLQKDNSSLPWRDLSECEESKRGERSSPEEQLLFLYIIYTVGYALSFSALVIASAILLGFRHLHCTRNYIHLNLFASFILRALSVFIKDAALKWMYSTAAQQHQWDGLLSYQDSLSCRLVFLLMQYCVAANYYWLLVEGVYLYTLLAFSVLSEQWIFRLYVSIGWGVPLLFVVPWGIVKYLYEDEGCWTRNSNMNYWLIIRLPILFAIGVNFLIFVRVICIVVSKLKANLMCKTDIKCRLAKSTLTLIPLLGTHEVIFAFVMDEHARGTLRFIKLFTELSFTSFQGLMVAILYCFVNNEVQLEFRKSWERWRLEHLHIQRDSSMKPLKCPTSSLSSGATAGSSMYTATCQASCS
Integrin act MD – integrin-mediated muscular dystrophy alleviation activation. Potency, µM (series often up to 38.3 µM), without a hit: at the top dose activation, usual class: activators. alpha7betagal myoblasts, beta-gal FDG fluorescence, 48 h. 350,000 tested, 0.064% active;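 note: 100% = response of the positive control SU9516; nearly all actives have a fitted effect of over 60% in size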
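alpha7betagal+/- myoblasts (passage 13, 250/well) treated 48 h at 37C with compounds at 1:260 dilution of DMSO stock. Lysed, then beta-galactosidase activity read as FDG fluorescence (ex 480/em 540) after 30 min, with pre-read for autofluorescence.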
GLP1R cytotox – cytotoxic in the GLP-1 receptor inverse agonist counter-screen; Potency, µM (series often up to 38.3 µM), inactives show at the top dose activity change, negative = inhibition, hits mostly inhibitors; AID 624418; HEK293 cAMP-luciferase reporter cells, luminescence, 24 h; 410,000 tested, 0.13% active;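 note: loss of luciferase light is scored as toxicity; % is set by controls: 0 for no effect and ±100 for the full control effect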
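Luminescence readout: signal drop marks cytotoxicity. Plated cells grew 12 h at 37 °C, 5% CO2, received 23 nL compound for 24 h, then got luciferase reagent, read after 12 min at RT.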
GLP1R inv ag – acts as inverse agonist at human GLP-1 receptor; P43220; HEK293 GLP-1R CRE-luciferase, luminescence, 24 h; GLP-1R form is constitutively active; Potency, µM (doses to about 38.3 µM), for inactives: at the top dose activity change, negative = inhibition, actives largely listed as inhibitors; 410,000 tested, 1.6% active; AID 624417; note: % is set by controls: 0 for no effect and ±100 for the full control effect; nearly all actives have a fitted effect of over 55% in size
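Inverse agonism was detected as reduced cAMP-driven luciferase luminescence after 24 h compound treatment. The cells were HEK293 clones expressing constitutively active human GLP-1R with the reporter. Reporter-only and GPR119 cell lines served as counterscreen controls.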
BRCA1 expr act – BRCA1 expression activation. 380,000 tested, 1.1% active. Potency, µM (doses to about 46.1 µM), without a hit: top-dose activation, hits mostly activators. MCF7-BRCA1-FFLuc reporter, luminescence, 48 h; response scale: scaled: vehicle 0%, 10 µM genistein 100%. AID 624202; note: nearly all actives have a fitted effect of over 80% in size
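MCF7 cells carrying a BRCA1-firefly luciferase reporter (2000 cells/well, phenol-red free MEM) were attached for 2 h at 37 °C, then given compounds for 48 h. Luminescence was read 15 min after luciferase reagent; activity normalized to genistein (10 microM) and DMSO.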
* marks the source's active call; other numbers are inactive results; ? = inconclusive; · = no result given; [ ] = another dose, or the depositor's remark. Calls come from the whole dose curve; as a rule, active = well fitted curve in the direction sought with a large enough effect; inconclusive = small, poorly fitted or top-dose-only effect, or another doubt; inactive = no such curve, though single readings can be large; an effect the other way counts as inactive or inconclusive. Potency is the fitted concentration of half-maximal effect.

SMILES	GLP1R ag	Integrin act MD	GLP1R cytotox	GLP1R inv ag	BRCA1 expr act
Cc1ccc(C(=O)O)cc1NC(=S)NC(=O)c1ccc(-c2ccc(Cl)cc2)o1	1%	12%	1%	8%	19%
COc1c(C(=O)NNC(=O)c2ccccc2Cl)csc1Br	2%	0%	-2%	-11%	10µM*
O=C(COc1ccc(Cl)cc1)NNC(=O)c1ccccn1	-1%	-22%	0%	-26%	-24%
c1ccc2c(c1)Nc1cc3ccccc3cc1S2	1%	0%	24%	18%	7.1µM*
Cc1cccc(NC(=O)COc2ccccc2C(=O)Nc2ccccc2)c1	·	·	·	·	0%
CCCNC(=O)c1ccc2nc(-c3ccccc3)c(-c3ccccc3)nc2c1	-5%	-6%	-12%	3.5µM*	-46%
OCCN1CCN(c2ncnc3c2c(-c2ccccc2)cn3-c2ccc(Br)cc2)CC1	14%	-49%	?	10µM*	-46%
O=C(CSc1oc(-c2ccco2)nc1S(=O)(=O)c1ccc(Br)cc1)c1ccccc1	·	·	38%	?	·
C=CCN1C(=O)C2(c3ccccc31)C1CCCC=C1C(C#N)=C(N)C2(C#N)C#N (stereo not given)	-2%	-5%[7.66 µM]	-2%	4.5µM*	-50%
O=C(NCCCCc1ccccc1)c1cccc(Br)c1	-5%	2%	7%	?	39%
O=C(NCCSc1c[nH]c2ccccc12)c1ccc(Br)o1	-4%	9%	-17%	?	-17%
Cc1ccccc1CN1CCCN(CC(=O)Nc2ccc3c(c2)OCCO3)S1(=O)=O	·	·	-8%	-19%	·
N/C(=N\OC(=O)Oc1ccccc1)c1cccc([N+](=O)[O-])c1	-1%	16%	-4%	6%	-20%
COc1ccc(-c2cn3c(C)c(C(=O)N4CCCc5ccccc54)sc3n2)cc1	4%	-9%	-21%	8.9µM*	-21%
COc1ccc(OC)c(-c2cc(C(=O)Nc3ccc(C)c(C)c3)no2)c1	·	·	24%	-7%	·
CC(=O)c1c(C)oc2ccc(N(C(=O)Oc3ccccc3)S(=O)(=O)c3ccc(C(C)(C)C)cc3)cc12	·	·	-11%	-22%	·
Cc1ccc(NC(=O)C2CCN(S(=O)(=O)c3cccs3)CC2)cc1C	-9%	-19%	3%	8.9µM*	-36%
CC(=NNC(N)=S)c1ccc2cc3c(cc2c1)OCO3	18%	-6%	?	2.8µM*	?
Cc1cc(Sc2ccc(Cl)cc2)nc2ccccc12	·	·	25%	4%	·
CCOC(=O)c1c2c(n(Cc3ccccc3)c1C)C(=O)C(=O)c1ccccc1-2	-22%	-56%	5µM*	?	-97%
CN(CCCNC(=O)CSc1cc(=O)n(C)c2cc(Cl)ccc12)Cc1ccccc1	21%	-36%	-16%	7.9µM*	-8%
Cc1ccc(NCc2nnc(SCC(=O)Nc3nnc(C)s3)n2C)cc1	3%	10µM*	-2%	6%	-19%
CCn1cc(CN2CCC(C(=O)Nc3ccc(Oc4ccccc4)nc3)CC2)cn1	-15%	-11%	25%	-11%	-26%
CCN(CC)CCOC(=O)c1ccc(NC(=O)Cn2ncc3c2-c2cc(C)ccc2OC3)cc1	·	·	-12%	0%	4%
CCCC[n+]1c(/C=C/c2ccc(N(C)C)cc2)sc2ccccc21	·	·	·	·	-21%
SMILES	GLP1R ag	Integrin act MD	GLP1R cytotox	GLP1R inv ag	BRCA1 expr act
O=C(COc1ccc(C(=O)c2ccccc2)cc1)NC1CCCCCC1	1%	-35%	-13%	8.9µM*	-51%
CC(C)(C)C(=O)Nc1nnc(CCc2ccccc2)s1	7%	39%	-7%	?	4.5µM*
Cc1cccc(C)c1NC(=O)CN(C)C(=O)C1CCN(c2ncnc3sc(C)c(C)c23)CC1	1%	-7%	7%	?	-13%
COc1ccc(-c2nc(CN3CCN(Cc4ccccc4)CC3)c(C)o2)cc1	7%	8%	-10%	?	-10%
CCOc1ccc(C(=O)Cc2cc3cccc(OC)c3oc2=O)cc1	16%	-2%	-2%	?	23%
COc1cccc(NC(=O)Nc2nc(SC(C)(C)C)ns2)c1	0%	-60%	?	5.6µM*	12%
Fc1ccccc1N1CCN(c2cnc3ccccc3n2)CC1	0%	0%	-3%	10µM*	38%
COc1cc(OC)c(NC(=O)N2CCc3cc(S(=O)(=O)N4CCC(C)CC4)ccc32)cc1Cl	·	·	9%	-3%	·
